Bioassay records as filed in PubChem BioAssay.
Most compounds without a hit are left out; they make up all but 2.2% or so of the library.
ANO1 activ – TMEM16A chloride channel activators or potentiators, primary screen, cell-based, HTS | 0.3% of 340,000 active | HEK293 TMEM16A/YFP-H148Q/I152L, iodide quench fluorescence; active compounds read low | B-score at 10 µM | Anoctamin-1 (Mus musculus), Q8BHY3;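 active = fluorescence-ratio B-score plate-corrected deviation score at least 3 library SD below zero, with starting fluorescence score within 5 deviations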;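 also: channel opened by trigger with iodide after compound preincubation; score built on the fluorescence ratio of max minus min over baseline; more negative score means more quench and so TMEM16A activation or potentiation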
GRK2 aptamer HTS – compounds blocking aptamer binding on GRK2 – biochemical, human GRK2, bead flow cytometry, HTS, primary screen; Beta-adrenergic receptor kinase 1 (Homo sapiens), P25098; FAM-aptamer displacement from GRK2; inhibition of aptamer binding, % at 10 µM; 0.59% of 330,000 active;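 active = inhibition of aptamer binding above 40%, roughly 3 SD of noise, on plates passing a quality check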;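 also: median bead fluorescence of bound FAM aptamer so fluorescent compounds give negative values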
Target sequence (P25098 whole entry, looked up): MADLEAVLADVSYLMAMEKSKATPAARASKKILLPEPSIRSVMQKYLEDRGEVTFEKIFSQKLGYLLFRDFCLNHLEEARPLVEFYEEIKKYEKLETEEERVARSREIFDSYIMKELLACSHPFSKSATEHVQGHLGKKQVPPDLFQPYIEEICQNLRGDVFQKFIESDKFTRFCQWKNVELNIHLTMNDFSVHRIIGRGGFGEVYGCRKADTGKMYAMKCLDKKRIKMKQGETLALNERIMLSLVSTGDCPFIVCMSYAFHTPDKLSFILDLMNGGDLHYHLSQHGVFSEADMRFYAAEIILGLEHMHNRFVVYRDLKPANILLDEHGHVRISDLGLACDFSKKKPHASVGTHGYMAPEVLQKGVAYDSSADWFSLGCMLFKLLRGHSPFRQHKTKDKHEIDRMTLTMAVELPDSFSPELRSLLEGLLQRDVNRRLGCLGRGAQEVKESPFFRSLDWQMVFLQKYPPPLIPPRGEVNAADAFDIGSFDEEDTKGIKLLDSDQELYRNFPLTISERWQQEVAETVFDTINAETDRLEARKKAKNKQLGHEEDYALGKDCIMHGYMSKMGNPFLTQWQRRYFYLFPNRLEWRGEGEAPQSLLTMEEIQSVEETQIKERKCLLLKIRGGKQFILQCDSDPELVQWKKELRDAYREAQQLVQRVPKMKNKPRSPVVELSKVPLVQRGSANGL
NOD2 RIPK2 PPI – NOD2-RIPK2 binding disruptors in cells, primary screen, fluorescence, CHO cells, BLA complementation. inhibition, % at 4.98 µM. CCF4 ratio. AID 624267, 2012. Receptor-interacting serine/threonine-protein kinase 2 (Homo sapiens), O43353. 0.38% of 360,000 active; in the data active = inhibition above about 21%
TLR4 MyD88 comp – inhibitors of TLR4-MyD88 association in cells, primary screen, cell-based, HeLa CL3-4, BLA complementation, FRET ratio | HeLa CL3-4 TLR4/MyD88 BLA complementation | inhibition, % at 8.4 µM | 0.18% of 200,000 active | AID 861, 2007; in the data active = inhibition above about 25%
TLR9-MyD88 block – inhibitors of TLR9-MyD88 association in cells, primary screen, cell-based, CHO, BLA complementation, fluorescence; CCF4 FRET ratio; inhibition, % at 4.98 µM; AID 504734, 2011; 0.21% of 340,000 active;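 active = inhibition above the mean over all tested compounds plus 3 SD, cut at about 21% in these data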
ANO1 block – TMEM16A chloride channel inhibitors, primary screen, cell-based, HTS; HEK293 TMEM16A/YFP iodide influx fluorescence, ionomycin; AID 588511, 2011; 1.2% of 310,000 active; Anoctamin-1 (Mus musculus), Q8BHY3; normalized B-score (activity score, 25-100; higher = stronger inhibition) at 10 µM;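 active = ratio plate-corrected score three or more library SD toward inhibition, starting fluorescence score within five deviations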;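 also: score derived from kinetic fluorescence span divided by baseline fluorescence per well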
TMEM16A reconf – TMEM16A chloride channel inhibitors, confirmation, cell-based, re-confirmation; inhibition, % at 10 µM; shares compounds with ANO1 block; 39% of 2,300 active; HEK293 TMEM16A/YFP-H148Q, iodide quench fluorescence; ionomycin added to raise cell calcium;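 active = mean duplicate percent inhibition, scaled so buffer wells are 0 and the reference blocker 100, over three buffer SD above buffer mean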
HEK293 Ca mobil – calcium mobilization in TMEM16A/YFP HEK293 cells, confirmation, counter-screen for TMEM16A inhibitor project | AID 652231, 2013 | shares compounds with ANO1 block | calcium response (% of ionomycin), % at 10 µM | Fluo4 calcium mobilization | 2% of 2,300 active;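 active = duplicate-averaged calcium signal over 20% of the ionomycin maximum, relative to buffer baseline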;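 also: each well's signal is peak minus trough fluorescence divided by its pre-addition baseline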
Parental YFP cnt – iodide YFP quench changes in parental YFP-HEK293, counter-screen for TMEM16A inhibitor project, cell-based. 2,300 tested, under 10 active. shares compounds with ANO1 block. AID 652233, 2013. YFP ratio F(max-min)/F0 at 10 µM. ionomycin;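 active = yellow fluorescent protein signal ratio exceeding the buffer control mean by over 5 SD of those controls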;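 also: ratio is mean of duplicate wells from kinetic YFP trace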
ClC-1 rat inh – ClC-1 chloride channel inhibition, selectivity assay for TMEM16A inhibitor project, cell-based, voltage-dependent ClC-1; 2,300 tested, under 10 active; CHO ClC-1-YFP, iodide influx fluorescence quench; iodide control reads 0, buffer control 100; shares compounds with ANO1 block; ratio percent, % at 10 µM;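 active = duplicate-mean ratio percent above the mean of iodide-only control wells, which defines zero, plus 5 of their SD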;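 also: higher percent means stronger block of ClC-1 iodide influx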
Numbers stand for hits; – = inactive; · = no result shown; ! = a repeat was not active.

SMILES	ANO1 activ	GRK2 aptamer HTS	NOD2 RIPK2 PPI	TLR4 MyD88 comp	TLR9-MyD88 block	ANO1 block	TMEM16A reconf	HEK293 Ca mobil	Parental YFP cnt	ClC-1 rat inh
CCc1nc(SCc2nnc(-c3ccc(C)cc3)o2)c2c(C)c(C)sc2n1	·	–	·	–	·	–	–	–	–	–
COc1ccc(CCNc2nc(-c3ccncc3)cs2)cc1OC	–	–	–	·	–	–	·	·	·	·
CCOC(=O)CNC(=O)CSc1nc2sc(C)c(C)c2c(=O)n1C	–	–	–	–	–	–	–	–	–	–
C/C(=N\NC(=O)c1ccc(-c2ccccc2)cc1)C1C(=O)c2ccccc2C1=O	–	–	–	–	–	–	·	·	·	·
CC(C(=O)NC1CCCc2ccccc21)N1CCN(Cc2ccc3c(c2)OCO3)CC1 (centres undefined)	–	–	–	–	–	25	–	–	–	–
CCC(CC)C(=O)OCC(=O)Nc1cc(OC)c([N+](=O)[O-])cc1C	–	–	–	–	–	–	·	·	·	·
CCNC(=O)C1CCCN(C(=O)c2ccc(C#N)cc2)CC1 (centres undefined)	·	·	–	·	·	·	·	·	·	·
Cc1cccc(NC(=O)C2(c3ccccc3)CC2(Cl)Cl)c1 (centres undefined)	–	–	–	–	–	–	·	·	·	·
N#C/C(=N\Nc1ccccc1Cl)C(=O)c1ccccc1	–	–	–	–	–	100	–	–	–	–
O=C(O)CCC1OC(=O)C(O)=C1c1ccccc1 (centres undefined)	–	–	–	·	–	–	·	·	·	·
COc1ccc(CCNc2nc(-c3ccc(O)cc3)cs2)cc1OC	–	–	–	·	–	100	30%	–	–	–
O=C(CSc1ccc2ccccc2c1)Nc1ccncc1	–	–	–	–	–	100	17.5%	–	–	–
Cc1c(C(C)(C)C)s/c(=N/S(=O)(=O)c2ccccc2)n1C	–	–	–	·	–	100	–	–	–	–
O=C(c1ccccc1)c1ccc2cc(O)ccc2c1	–	67	–	·	–	25	–	–	–	–
CC(C)NC(=O)Cn1c(SCC(=O)NC2CCCC2)nc2ccccc21	–	–	–	·	–	–	·	·	·	·
O=C(Nc1cccc(F)c1)N(Cc1ccc(Cl)cc1)CC(O)C(F)(F)F (centres undefined)	–	–	–	–	–	100	78%	–	–	–
Cc1ccc(-c2nc3cc(C)c(Br)c(C)n3c2Cc2ccsc2)cc1	·	·	–	·	·	·	·	·	·	·
Cc1ccccc1Cn1ccc(NC(=O)c2cnn3c2NC(c2ccccc2)CC3C(F)(F)F)n1 (centres undefined)	–	–	–	–	–	25	–	–	–	–
FC(F)(F)c1ccc(N2CCN(c3cc(-c4ccccc4)nc4ncnn34)CC2)nc1	–	–	–	–	–	100	36%	–	–	–
COc1cc2ccccc2cc1C(=O)Nc1ccccc1Cl	–	–	–	·	–	100	70%	–	–	–
N#C/C(=N\Nc1c(Cl)cccc1Cl)C(=O)NN	–	–	–	–	–	25	–	–	–	–
OC(COCC1CC=CCC1)Cn1cnc2ccccc21 (centres undefined)	·	–	–	–	–	–	·	·	·	·
CCOC(=O)c1ccccc1N/C=C/C(=O)c1ccccc1	–	–	–	–	–	100	–	–	–	–
CC(C)(C)c1ccc(NC(=O)COc2ccc(-n3ccnc3)cc2)cc1	–	–	–	–	–	100	44.0%	–	–	–
O=C(COc1ccc(F)cc1)c1ccc2c(c1)CCCC2	–	–	–	–	–	100	–	–	–	–
SMILES	ANO1 activ	GRK2 aptamer HTS	NOD2 RIPK2 PPI	TLR4 MyD88 comp	TLR9-MyD88 block	ANO1 block	TMEM16A reconf	HEK293 Ca mobil	Parental YFP cnt	ClC-1 rat inh
Cc1[nH]nc(-c2ccc(O)cc2O)c1Oc1ccccc1	–	–	–	–	–	100	24%	–	–	–
COc1cc2c(C(=O)N3CCN(c4ccccc4)CC3)c(C)oc2cc1Br	–	–	–	–	–	–	–	–	–	–
CC(C)(C)NS(=O)(=O)c1cc(C(=O)Nc2sccc2C#N)ccc1Cl	–	–	–	–	–	–	–	–	–	–
CC1CN(S(=O)(=O)c2ccc(C(=O)N3CCc4ccccc43)cc2)CC(C)O1 (centres undefined)	–	–	–	·	–	·	·	·	·	·
CCOc1cc(/C=N/NC(=O)c2ccc(CN3CCOCC3)cc2)ccc1OCc1ccccc1	–	–	–	–	–	25	21%	–	–	–
CC[n+]1c(/C=C/Nc2ccccc2)sc2ccccc21	–	–	–	–	–	–	·	·	·	·
COc1c(C)cc(Br)cc1C(=O)Nc1ccc(Cc2ccncc2)cc1	–	–	–	–	–	100	–	–	–	–
O=C(O)CCCN1C(=O)/C(=C\c2ccccc2OCc2ccccc2)SC1=S	–	–	–	·	–	25	–	–	–	–
Cc1ccc(S(=O)(=O)N2CCN(c3ccnc4cc(Cl)ccc34)CC2)cc1	–	–	–	–	–	100	–	–	–	–
Cc1cccc(CN(C)C[C@H]2OCc3cnnn3CCCC(=O)N([C@H](C)CO)C[C@@H]2C)c1	·	·	–	·	–	·	·	·	·	·
COc1ccc(CCNC(=S)N2CCC(Cc3ccccc3)CC2)cc1OC	–	–	–	–	–	100	–	–	–	–
Cc1c(Br)c([N+](=O)[O-])nn1CCCC(=O)NC(C)c1ccccc1 (centres undefined)	–	–	–	–	–	–	·	·	·	·
COCCSc1ccccc1C(=O)NCC1CCCO1 (centres undefined)	–	–	–	–	–	–	·	·	·	·
